# An excerpt weighted towards active compounds, which were near 0.81% of everything screened.
# Keap1-Nrf2 PPI – Keap1-Nrf2 protein-protein interaction inhibitors, primary screen, biochemical, fluorescence polarization, single point; Kelch-like ECH-associated protein 1 (Homo sapiens), Q14145; Keap1 Kelch-Nrf2 peptide fluorescence polarization, 1536-well; inhibition, % at 9.4 µM; 340,000 tested, 0.15% active; AID 504523, 2011; in the data active = inhibition above about 12%;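 also: human Keap1 Kelch domain with fluorescein labeled Nrf2 9mer peptide probe; 0% = neutral control wells and 100% = peptide positive control; higher means more block of Keap1 binding to Nrf2 peptide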
# Target sequence (Q14145 whole entry, looked up, the tested form may be a part): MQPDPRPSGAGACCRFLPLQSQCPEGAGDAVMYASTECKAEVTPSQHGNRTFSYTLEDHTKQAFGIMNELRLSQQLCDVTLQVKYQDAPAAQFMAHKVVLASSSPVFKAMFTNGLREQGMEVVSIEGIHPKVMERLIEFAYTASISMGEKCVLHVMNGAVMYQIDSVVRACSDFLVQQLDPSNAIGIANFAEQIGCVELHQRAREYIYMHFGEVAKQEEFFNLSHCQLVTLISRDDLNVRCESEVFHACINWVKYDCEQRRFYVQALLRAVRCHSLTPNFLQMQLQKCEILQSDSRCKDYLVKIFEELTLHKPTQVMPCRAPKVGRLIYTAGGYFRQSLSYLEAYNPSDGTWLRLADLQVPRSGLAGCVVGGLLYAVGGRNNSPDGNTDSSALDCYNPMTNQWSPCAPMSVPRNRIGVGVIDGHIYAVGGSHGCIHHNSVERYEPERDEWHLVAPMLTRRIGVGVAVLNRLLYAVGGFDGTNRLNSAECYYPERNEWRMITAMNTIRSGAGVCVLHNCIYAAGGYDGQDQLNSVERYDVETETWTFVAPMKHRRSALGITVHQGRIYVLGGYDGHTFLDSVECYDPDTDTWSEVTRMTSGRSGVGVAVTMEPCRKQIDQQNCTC
# IDE cell inh – human IDE inhibitors in live cells, primary screen, fluorescence polarization, HEK cells, FAbetaB substrate; AID 434962, 2010; 320,000 tested, 0.41% active; FAbetaB cleavage; Insulin-degrading enzyme (Homo sapiens), P14735; inhibition, % at 5.59 µM;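 active = percent inhibition above the average of all tested compounds plus 3 SD, set per screening campaign, cut at about 16% in these data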;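 also: IDE supplied by intact live HEK cells; FP after avidin binding of uncleaved biotin substrate so inhibition keeps polarization high; 0% = DMSO wells and 100% = 60 µM reference IDE inhibitor Ii1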
# RTF Ca sens inh – cardiac RTF calcium sensitivity inhibitors, primary screen, biochemical, IANBD-TnC fluorescence, EC70 calcium | Troponin I, cardiac muscle (Homo sapiens) + Troponin T, cardiac muscle (Homo sapiens) + … | IANBD-labeled cardiac RTF, Ca2+ fluorescence | inhibition, % at 7.15 µM | 340,000 tested, 0.12% active | AID 493244, 2011;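 active = inhibition above the mean inhibition of all tested compounds plus 3 SD, cut at about 17% in these data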;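 also: assay run at fixed EC70 calcium of 1.6 mM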
# RTF Ca sens act – cardiac RTF calcium sensitivity activators, primary screen, biochemical, IANBD-TnC fluorescence, EC20 calcium | activation, % at 7.2 µM | 340,000 tested, 0.24% active | IANBD-labeled TnC RTF fluorescence at EC20 calcium; 0% EC20 calcium, 100% full calcium | Troponin I, cardiac muscle (Homo sapiens) + Troponin T, cardiac muscle (Homo sapiens) + …;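 active = activation above the mean over all tested compounds plus 3 SD, cut at about 30% in these data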;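 also: rise in fluorescence read as greater calcium sensitivity of cardiac thin filaments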
# LANA DNA inh – inhibitors of KSHV C-LANA binding to DNA, primary screen, biochemical, fluorescence polarization, FAM-LBS DNA, MBP-C-LANA, single point | inhibition, % at 9 µM | 340,000 tested, 0.078% active | AID 504423, 2011 | Kaposi's sarcoma herpesvirus LANA C-terminal domain (residues 932-1162) DNA binding;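 active = highest replicate inhibition at or above 60% at 9 µM, even if other replicates fall short; inactive = all replicates below 60% inhibition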;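 also: 0% = neutral control wells and 100% = 4 µM acridine orange control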
# IDE act – human IDE activators in live cells, primary screen, fluorescence polarization, HEK cells, FAbeta-B substrate | Insulin-degrading enzyme (Homo sapiens), P14735 | FAbeta-B cleavage; 0% vehicle, 100% cell-free pure enzyme wells | activation, % at 5.96 µM | 340,000 tested, 0.073% active | AID 493087, 2011;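 active = activation above the mean of all tested compounds plus 3 SD, set per screening campaign, cut at about 17% in these data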
# Numbers without * were called inactive; i = inactive; · = no result given.
SMILES,Keap1-Nrf2 PPI,IDE cell inh,RTF Ca sens inh,RTF Ca sens act,LANA DNA inh,IDE act
CCOC(=O)C1C(c2ccc(C(=O)O)cc2)NC(=O)NC1(O)C(F)(F)F (stereo not drawn),-1,0,-1,-1,1,0
O=C1c2cccc3c(O)ccc(c23)C(=O)N1Cc1ccccc1,7,-16,i,957*,92*,59*
CC(NC(=O)c1cc(F)c(F)c(F)c1F)c1ccc(-n2ccnc2)cc1 (stereo not drawn),-7,3,-7,1,0,-1
CC(=O)Nc1cccc(NC(=O)C2CC(=O)N(c3ccc(C)cc3)C2)c1 (stereo not drawn),0,2,-4,1,1,-1
COc1ccc(N(C)S(=O)(=O)c2ccc(Cl)c(C(=O)NNC(=O)c3ccccc3O)c2)cc1,2,·,-2,-1,1,4
COC(=O)C1=C(C)N(Cc2ccccc2)C(=NCc2cccc(Cl)c2)N[C@H]1c1cccc(F)c1,-4,3,-8,4,-2,18*
CCn1c(COc2ccc(C)cc2)nnc1SCC(=O)C(C)(C)C,-2,2,-8,0,1,-5
Cc1ccc(C)c(S(=O)(=O)Nc2cc(SCC(=O)O)c(O)c3ccccc23)c1,61*,13,3,-2,3,-21
CCN(CC)Cc1c(O)ccc2c1O/C(=C\C=C\c1ccccc1)C2=O,-84,6,-165,113*,14,-3
Cc1cc(C)n2nc(C(=O)OCC(=O)NNC(=O)c3ccccc3)nc2n1,-5,3,-3,-2,1,-2
Cc1ccc(S(=O)(=O)NCc2c(Cl)cccc2Oc2ccccc2)cc1,7,9,-1,2,0,6
Cn1c(=O)c(Nc2ccc(O)cc2)c2c3c(cccc31)C(=O)c1ccccc1-2,5,1,-56,50*,-1,11
CNC(CC(C)C)C(=O)NC1C(=O)NC(CC(N)=O)C(=O)NC2C(=O)NC3C(=O)NC(C(=O)NC(C(=O)O)c4cc(O)cc(O)c4-c4cc3ccc4O)C(O)c3ccc(c(Cl)c3)Oc3cc2cc(c3OC2OC(CO)C(O)C(O)C2OC2CC(C)(N)C(O)C(C)O2)Oc2ccc(cc2Cl)C1O (stereo not drawn),-3,3,-13,-2,0,6
Cc1cc(C2C(C#N)=C(N)SC(N)=C2C#N)c(C)s1,-45,12,-96,41*,-5,-17
Cc1cc(C)nc(SCCCNCc2ccc(Br)cc2)n1,-5,5,-1,32*,-2,-3
O=C1CC(/C=C/c2ccc([N+](=O)[O-])cc2)=Nc2ccccc2N1,-6,2,4,-1,-2,-1
COc1cc(OC)cc(C(=O)N(Cc2ccco2)c2c(N)n(Cc3ccccc3)c(=O)[nH]c2=O)c1,-5,·,-50,31*,-3,2
O=C(CCN1C(=O)c2ccccc2S1(=O)=O)Nc1cccc(F)c1,-4,-1,-16,8,-1,-3
O=c1c2ccccc2nc2n1CCC2,3,-1,3,-1,2,0
Nc1nc(N)nc(-c2cc(F)ccc2O)n1,-3,4,-7,-4,-1,7
O=C(CCCN1C(=O)/C(=C/c2ccco2)SC1=S)Nc1ccccc1C(=O)O,-3,-14,-3,-5,66*,12
Nc1cnccc1C(=O)O,7,0,-49,39*,10,4
CCN(CC)c1ccc(/C=c2/sc3nnc(-c4ccccc4C)n3c2=O)cc1,-3,8,-19,43*,-1,-4
O=C(Nc1ccc(C(F)(F)F)cc1)N1CCN(c2ccnc3cc(Cl)ccc23)CC1,4,30*,·,·,0,·
COc1ccccc1[C@@]1(C)ON(c2ccccc2C(F)(F)F)C1=O,-3,4,-2,-7,0,4
SMILES,Keap1-Nrf2 PPI,IDE cell inh,RTF Ca sens inh,RTF Ca sens act,LANA DNA inh,IDE act
CN1CCN(NC(=O)Nc2ccc(F)cc2)CC1,-1,·,1,-1,0,-2
Cc1ccc(-c2nn(CC(=O)Nc3cccnc3)c(=O)c3ccccc23)cc1,3,-1,-9,7,-2,6
O=C(Nc1ccc(-c2nc3ccc(NC(=O)c4cccs4)cc3[nH]2)cc1)c1cccs1,1,5,0,-9,0,3
O=C1N=C(N2CCN(c3cccc4ccccc34)CC2)S/C1=C/c1cccs1,-1,-6,3,-3,3,-1
CCOC(=O)CNc1ccc2c(c1)OCO2,22*,-5,-31,25,38,2
CCN(CC)S(=O)(=O)c1ccc(O)c(C(=O)OCC(=O)NC23CC4CC(CC(C4)C2)C3)c1,-3,5,1,-3,-3,4
COc1ccc(Cn2c(C)nc3c(c2=O)c2nc4ccccc4nc2n3Cc2ccco2)cc1,-7,·,4,-4,-1,-3
COC(=O)C1C2CC3c4[nH]c5cc(OC)ccc5c4CCN3CC2CC(OC(=O)CC(C)=O)C1OC (stereo not drawn),-5,·,-76,46*,1,-4
COc1cccc(/C=C/C(=O)NCc2cn3cc(Cl)ccc3n2)c1,3,1,-5,-4,77*,8
CN(C)c1ccc(/C=C2\SC(=O)N(CC(O)Cn3c4ccccc4c4ccccc43)C2=O)cc1 (stereo not drawn),-1,4,-16,55*,5,-5
FC(F)(F)c1cc(CCN2CCNC[C@H]2Cc2cccc3ccccc23)cc(C(F)(F)F)c1,-5,4,-13,13,0,20*
O=C1/C(=C\c2cc(Cl)c(O)c(Cl)c2)SC(=S)N1Cc1ccccc1,-35,·,i,525*,-22,-116
O=C(CSc1nc2ccccc2[nH]1)Nc1nc(-c2ccc(Br)cc2)cs1,-5,1,-1,5,2,-6
COc1ccc(C(C)(C)C)cc1NC(=O)Nc1ccc2c(c1)OCO2,-2,-5,-8,-2,-1,0
O=C(CCN1CCC2CCC(C2)C1)c1ccc(F)cc1 (stereo not drawn),-3,·,-16,8,1,1
C#CCOCCOCCOCCNc1nc(N2CCN(C(=O)CCCCCCCCCCNC(=O)Cn3cc(CCCCCN)nn3)CC2)nc(N2CCN(C(=O)CCCCCCCCCCNC(=O)[C@@H](CCSC)n3cc(CCO)nn3)CC2)n1,-15,4,-2,10,-5,31*
Cn1c(=O)n(C)c2cc(/C=C(/C#N)C(=O)NCc3ccco3)ccc21,-6,1,-14,7,4,0
CCOC(=O)N1CCN(C(=O)c2cccn3c(=O)c4cc(Br)ccc4nc23)CC1,5,10,-5,0,-1,-7
O=C1c2cccc3c([N+](=O)[O-])ccc(c23)C(=O)N1O,20*,-2,-8,7,3,2
Cc1cc(C)c2nc(N3CCN(C(=O)c4ccco4)CC3)sc2c1,0,10,3,-13,-1,-7
